# Test results reported in PubChem BioAssay (EPA / NIEHS).
# Active and inactive are the calls of the source. Rule for the calls: active = hit-call score of the fitted dose curve at least 0.9, where 1 is the maximum; inactive = score below 0.9.
# How the values were obtained:
# [1] = ATG_AP_1_CIS: Attagene CIS-FACTORIAL HepG2 Assay for human Activator Protein 1 (AP-1) (AID 2282931); conditions: HepG2 Attagene cis-factorial AP-1 reporter mRNA; actives raise or lower the signal
# Outline: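 Readout is reporter transcript level from endogenous transcription factor activity, quantified by RT-PCR with fluorescent primer extension and capillary electrophoresis. Transiently transfected HepG2 cells, 24 h exposure. Curves fitted both directions versus DMSO.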
# [2] = ATG_BRE_CIS: Attagene CIS-FACTORIAL HepG2 Assay for human Bone Morphogenetic Protein (BMP) Response Element (BRE) (AID 2282933); conditions: HepG2 BMP response element reporter, Attagene transcription factor profiling; actives raise or lower the signal
# Outline: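 A HepG2 multiplex reporter system measured inducible reporter mRNA 24 h post-dosing. Detection: RT-PCR, 6-FAM primer extension, HpaI digestion, capillary electrophoresis. Activity fitted bidirectionally relative to DMSO.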
# [3] = molecular target: Transcription factor E2F1 (Homo sapiens) (UniProt Q01094); test: ATG_E2F_CIS: Attagene CIS-FACTORIAL HepG2 Assay for human E2F Transcription Factor 1 (AID 2282935); conditions: HepG2 Attagene cis-reporter, E2F reporter RNA transcripts; actives raise or lower the signal
# Outline: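 Liver-derived HepG2 cells expressing transfected promoter-driven reporter units received test chemical for 24 hours. Signal gains or losses were fitted bidirectionally against DMSO.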
# [4] = ATG_E_Box_CIS: Attagene CIS-FACTORIAL HepG2 Assay for human Enhancer Box (E-box) (AID 2282936); conditions: HepG2 E-box cis-reporter transcription, actives raise or lower the signal
# Outline: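 In this cell-based setup, HepG2 cells bearing transfected promoter-driven reporter units were exposed to chemicals for 24 h; reporter transcripts were amplified, 6-FAM-labelled, cut with HpaI and sized by capillary electrophoresis.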
# [5] = ATG_M_61_CIS: Attagene CIS-FACTORIAL HepG2 Assay for M61 Transcription Factor (Internal Marker) (AID 2282937); conditions: HepG2 Attagene CIS-FACTORIAL M61 internal marker reporter; actives raise or lower the signal
# Outline: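 Readout is reporter mRNA by RT-PCR, fluorescent primer extension and capillary electrophoresis, with gain or loss fitted relative to DMSO. Transfected HepG2 cells carrying endogenous-TF-driven cis reporters were exposed to chemicals for 24 hours.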
# [6] = ATG_EGR_CIS: Attagene CIS-FACTORIAL HepG2 Assay for human Early Growth Response 1 (EGR1) (AID 2282938); conditions: HepG2 Attagene CIS-FACTORIAL EGR reporter mRNA; actives raise or lower the signal
# Outline: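 After 24 h compound exposure, RNA from reporter-transfected HepG2 cells was reverse-transcribed, PCR-amplified, fluorescently labelled and resolved by capillary electrophoresis. EGR1 reporter transcript changes, up or down, were fitted against DMSO, reflecting endogenous transcription-factor activity.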
# [7] = ATG_M_19_CIS: Attagene CIS-FACTORIAL HepG2 Assay for M19 Transcription Factor (Internal Marker) (AID 2282939); conditions: HepG2 Attagene CIS-FACTORIAL M19 internal marker reporter; actives raise or lower the signal
# Outline: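 Chemical-treated HepG2 (24 h) with MRTU constructs; reporter transcripts detected by fluorescent RT-PCR fragment analysis on capillary electrophoresis. Internal background marker, DMSO as baseline.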
# [8] = ATG_ERE_CIS: Attagene CIS-FACTORIAL HepG2 Assay for Estrogen Response Element (ERE) (AID 2282940); conditions: HepG2 ERE cis-reporter, Attagene RNA transcript; actives raise or lower the signal
# Outline: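 Human liver cells (HepG2) bearing transiently transfected, promoter-regulated reporter units were exposed 24 h. Reporter mRNA induction was detected by capillary electrophoresis of labelled RT-PCR products and fitted bidirectionally to DMSO.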
# [9] = ATG_Ets_CIS: Attagene CIS-FACTORIAL HepG2 Assay for human Erythroblast Transformation Specific (ETS) (AID 2282941); conditions: HepG2 ETS cis-reporter transcription, actives raise or lower the signal
# Outline: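 Multiplexed reporter transcript profiling: HepG2, 24 h treatment, total RNA to cDNA, PCR, 6-FAM labelling, HpaI cut, capillary electrophoresis. Gain- or loss-of-signal fitted against DMSO.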
# [10] = molecular target: Hepatocyte nuclear factor 3-beta (Homo sapiens) (UniProt Q9Y261); test: ATG_FoxA2_CIS: Attagene CIS-FACTORIAL HepG2 Assay for human Forkhead box A2 (FOXA2) (AID 2282942); conditions: HepG2 cis-reporter transcription factor activity, 24 h; actives raise or lower the signal
# Outline: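 Endogenous transcription factor activity is captured via cis-element-driven reporter transcripts in transfected HepG2. Total RNA taken at 24 h post-dosing; labelled RT-PCR products resolved by capillary electrophoresis. Gain or loss fitted versus DMSO.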
# [11] = ATG_FoxO_CIS: Attagene CIS-FACTORIAL HepG2 Assay for human Forkhead box O (FoxO) (AID 2282943); conditions: HepG2 Attagene cis-reporter, FoxO element, mRNA; actives raise or lower the signal
# Outline: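 Transfected HepG2 reporter cells exposed to test chemical for 24 h; reporter RNA measured by reverse transcription, PCR and fluorescent capillary electrophoresis; curves fitted for increases and decreases against DMSO.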
# [12] = ATG_GATA_CIS: Attagene CIS-FACTORIAL HepG2 Assay for human GATA Binding Protein (AID 2282944); conditions: HepG2 GATA cis-element reporter, Attagene multiplex mRNA; actives raise or lower the signal
# Outline: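 Transfected cis-reporter HepG2 cells were treated with chemicals for 24 hours. Total RNA was then converted to cDNA, amplified with reporter-specific primers and analysed by fluorescent capillary electrophoresis, using DMSO-treated wells as baseline.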
# [13] = ATG_GLI_CIS: Attagene CIS-FACTORIAL HepG2 Assay for human Zinc Finger Protein GLI1 (AID 2282945); conditions: HepG2, Attagene cis-factorial reporter mRNA, GLI element; actives raise or lower the signal
# Outline: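 Transiently transfected HepG2 cells report endogenous transcription factor activity via cis-element-driven reporter units. After 24 h compound exposure, reporter mRNA was measured by RT-PCR with capillary electrophoresis; bidirectional fitting against DMSO baseline.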
# [14] = ATG_ISRE_CIS: Attagene CIS-FACTORIAL HepG2 Assay for human Interferon Regulatory Factor 1 (IRF1) binding to an Interferon-Stimulated Response Element (ISRE) (AID 2282948); conditions: HepG2 ISRE cis-reporter (Attagene), mRNA transcription readout; actives raise or lower the signal
# Outline: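 Signal reflects induction or loss of ISRE-linked reporter mRNA in transiently transfected HepG2 cells after a 24 h treatment, detected by fluorescent RT-PCR fragments on capillary electrophoresis and normalised to DMSO.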
# [15] = ATG_M_32_CIS: Attagene CIS-FACTORIAL HepG2 Assay for M32 Transcription Factor (Internal Marker) (AID 2282949); conditions: HepG2 Attagene cis-factorial M32 reporter, mRNA; actives raise or lower the signal;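 note: background control marker of the multiplexed CIS panel rather than a real target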
# Outline: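 HepG2 transfectants (cis-regulated reporter transcription units) dosed 24 h. Reporter mRNA by RT-PCR plus CE, analysed as gain or loss relative to DMSO.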
# [16] = ATG_M_06_CIS: Attagene CIS-FACTORIAL HepG2 Assay for M06 Transcription Factor (Internal Marker) (AID 2282950); conditions: HepG2 Attagene CIS-FACTORIAL M06 internal marker reporter; actives raise or lower the signal
# Outline: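 Cells (HepG2, transiently carrying cis-driven reporter units) receive chemical for 24 h before RNA isolation. Reporter cDNA is PCR-amplified, FAM-labelled by primer extension, HpaI-digested and sized on a capillary analyser.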
# [17] = ATG_AP_2_CIS: Attagene CIS-FACTORIAL HepG2 Assay for human Activator Protein 2 (AP-2) (AID 2282932); conditions: HepG2 AP-2 cis-reporter, Attagene transcription factor profiling; actives raise or lower the signal
# Outline: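 Liver-derived HepG2 line, cis-reporter system measuring endogenous factors; 24 h dosing; reporter mRNA detected by fluorescent RT-PCR and capillary electrophoresis.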
# [18] = molecular target: Bile acid receptor (Homo sapiens) (UniProt Q96RI1); test: ATG_IR1_CIS: Attagene CIS-FACTORIAL HepG2 Assay for human Nuclear Receptor Subfamily 1 Group H Member 4 (NR1H4), IR1 submotif (AID 2282946); conditions: IR1 reporter transcription, actives raise or lower the signal
# Outline: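 Fluorescence of capillary-separated, HpaI-digested RT-PCR reporter products gave IR1-element mRNA induction in HepG2 cells 24 h after dosing. Endogenous transcription factors drove the cis-regulated reporters; activity was fitted bidirectionally against DMSO.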
# [19] = molecular target: Retinoic acid receptor alpha (Homo sapiens) (UniProt P10276); test: ATG_DR5_RAR_CIS: Attagene CIS-FACTORIAL HepG2 Assay for human Retinoic Acid Receptor Alpha (RARE), DR5 submotif (AID 2282934); conditions: HepG2 Attagene cis-factorial RARE DR5 reporter, mRNA; actives raise or lower the signal;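 for AC50: reporter responds to endogenous RAR alpha beta and gamma in HepG2 not RARA alone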
# Outline: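 After 24 h of chemical exposure, transiently transfected HepG2 cells were lysed for total RNA; the DR5-regulated reporter transcript was quantified via RT-PCR and capillary electrophoresis, with activity fitted bidirectionally against DMSO.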
# [20] = ATG_GRE_CIS: Attagene CIS-FACTORIAL HepG2 Assay for human Glucocorticoid Response Elements (GRE) (AID 2282947); conditions: HepG2 GRE cis-reporter, Attagene multiplex mRNA; actives raise or lower the signal
# Outline: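 Fluorescence intensity of reporter-specific cDNA fragments, separated by capillary electrophoresis, provides the signal. Constructs carry cis-regulating promoters in transiently transfected HepG2 liver cells; 24 h incubation; fitting is bidirectional against DMSO.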
# Sequence of Bile acid receptor (Homo sapiens) (Q96RI1 whole entry, looked up): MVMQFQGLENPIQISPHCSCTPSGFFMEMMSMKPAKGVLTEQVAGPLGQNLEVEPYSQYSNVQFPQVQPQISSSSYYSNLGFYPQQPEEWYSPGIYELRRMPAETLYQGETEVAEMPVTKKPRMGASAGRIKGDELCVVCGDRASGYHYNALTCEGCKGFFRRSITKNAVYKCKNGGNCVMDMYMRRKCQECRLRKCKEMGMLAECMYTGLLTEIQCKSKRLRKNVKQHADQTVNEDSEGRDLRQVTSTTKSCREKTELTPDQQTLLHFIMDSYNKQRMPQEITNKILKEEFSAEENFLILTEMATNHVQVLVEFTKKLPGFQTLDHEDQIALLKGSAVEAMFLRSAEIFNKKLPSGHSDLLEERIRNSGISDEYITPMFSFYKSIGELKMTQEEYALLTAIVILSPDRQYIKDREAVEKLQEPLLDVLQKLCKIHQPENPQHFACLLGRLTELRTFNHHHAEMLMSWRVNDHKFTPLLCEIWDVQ
# Sequence of Transcription factor E2F1 (Homo sapiens) (Q01094 whole entry, looked up): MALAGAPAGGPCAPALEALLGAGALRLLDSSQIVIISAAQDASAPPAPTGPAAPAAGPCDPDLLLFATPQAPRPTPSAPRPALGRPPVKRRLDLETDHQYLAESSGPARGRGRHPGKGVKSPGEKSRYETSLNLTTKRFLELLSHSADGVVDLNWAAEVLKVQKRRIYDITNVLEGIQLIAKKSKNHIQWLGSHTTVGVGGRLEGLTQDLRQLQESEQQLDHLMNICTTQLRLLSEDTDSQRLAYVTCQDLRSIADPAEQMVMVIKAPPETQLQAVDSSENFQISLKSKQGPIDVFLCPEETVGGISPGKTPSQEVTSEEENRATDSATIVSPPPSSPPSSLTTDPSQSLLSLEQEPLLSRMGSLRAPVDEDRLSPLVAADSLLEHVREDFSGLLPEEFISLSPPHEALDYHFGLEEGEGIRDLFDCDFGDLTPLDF
# Sequence of Hepatocyte nuclear factor 3-beta (Homo sapiens) (Q9Y261 whole entry, looked up): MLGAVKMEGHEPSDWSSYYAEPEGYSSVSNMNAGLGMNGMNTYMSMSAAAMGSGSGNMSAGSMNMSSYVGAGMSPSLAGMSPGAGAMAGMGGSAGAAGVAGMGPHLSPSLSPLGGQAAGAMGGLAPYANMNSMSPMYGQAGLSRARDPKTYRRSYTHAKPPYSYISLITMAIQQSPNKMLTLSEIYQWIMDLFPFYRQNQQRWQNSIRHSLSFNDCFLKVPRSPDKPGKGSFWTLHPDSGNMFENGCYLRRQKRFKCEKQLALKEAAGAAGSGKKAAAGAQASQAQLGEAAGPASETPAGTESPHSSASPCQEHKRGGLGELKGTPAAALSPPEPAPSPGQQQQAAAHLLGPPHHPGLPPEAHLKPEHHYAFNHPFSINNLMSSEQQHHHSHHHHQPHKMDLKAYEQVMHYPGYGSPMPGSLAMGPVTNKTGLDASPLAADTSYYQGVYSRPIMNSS
# Sequence of Retinoic acid receptor alpha (Homo sapiens) (P10276 whole entry, looked up): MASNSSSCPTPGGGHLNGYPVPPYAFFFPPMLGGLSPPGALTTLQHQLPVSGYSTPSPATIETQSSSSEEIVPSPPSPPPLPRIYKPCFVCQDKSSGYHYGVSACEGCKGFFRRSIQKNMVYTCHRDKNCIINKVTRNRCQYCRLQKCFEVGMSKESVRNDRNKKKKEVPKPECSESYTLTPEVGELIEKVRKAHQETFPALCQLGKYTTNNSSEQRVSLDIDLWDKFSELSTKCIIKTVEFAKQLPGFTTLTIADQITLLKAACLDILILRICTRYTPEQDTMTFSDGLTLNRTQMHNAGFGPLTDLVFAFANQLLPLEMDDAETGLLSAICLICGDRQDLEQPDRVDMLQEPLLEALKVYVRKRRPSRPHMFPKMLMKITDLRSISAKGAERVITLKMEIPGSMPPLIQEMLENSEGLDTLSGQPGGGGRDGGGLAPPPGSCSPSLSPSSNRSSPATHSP
compound,measurement,setting,value
NC(=O)O,outcome,[1],inactive
same,outcome,[2],inactive
same,outcome,[3],inactive
same,outcome,[4],inactive
same,outcome,[5],inactive
same,outcome,[6],inactive
same,outcome,[7],inactive
same,outcome,[8],inactive
same,outcome,[9],inactive
same,outcome,[10],inactive
same,outcome,[11],inactive
same,outcome,[12],inactive
same,outcome,[13],inactive
same,outcome,[14],inactive
same,outcome,[15],inactive
same,outcome,[16],inactive
ClCCBr,outcome,[1],inactive
same,outcome,[2],inactive
same,outcome,[3],inactive
same,outcome,[4],inactive
same,outcome,[5],inactive
same,outcome,[6],inactive
same,outcome,[7],inactive
same,outcome,[8],inactive
same,outcome,[9],inactive
same,outcome,[10],inactive
same,outcome,[11],inactive
same,outcome,[12],inactive
same,outcome,[13],inactive
same,outcome,[14],inactive
same,outcome,[15],inactive
same,outcome,[16],inactive
C[C@H]1CCCC(=O)CCC/C=C/c2cc(O)cc(O)c2C(=O)O1,outcome,[1],inactive
same,outcome,[17],inactive
same,AC50,[2],64500 nM (active)
same,outcome,[3],inactive
same,outcome,[4],inactive
same,outcome,[5],inactive
same,AC50,[6],10200 nM (active)
same,outcome,[7],inactive
same,AC50,[8],2.91 nM (active)
same,AC50,[9],7350 nM (active)
same,outcome,[10],inactive
same,AC50,[11],10300 nM (active)
same,outcome,[12],inactive
same,outcome,[13],inactive
same,AC50,[14],16800 nM (active)
same,outcome,[15],inactive
same,outcome,[16],inactive
OCc1ccco1,outcome,[1],inactive
same,outcome,[2],inactive
same,outcome,[3],inactive
same,outcome,[4],inactive
same,outcome,[5],inactive
same,outcome,[6],inactive
same,outcome,[8],inactive
same,outcome,[9],inactive
same,outcome,[10],inactive
same,outcome,[11],inactive
same,outcome,[12],inactive
same,outcome,[13],inactive
same,outcome,[18],inactive
same,outcome,[14],inactive
same,outcome,[15],inactive
same,outcome,[16],inactive
O=C(O)C(F)(F)C(F)(F)C(F)(F)C(F)(F)C(F)(F)C(F)(F)F,outcome,[1],inactive
same,outcome,[2],inactive
same,outcome,[19],inactive
same,outcome,[3],inactive
same,outcome,[4],inactive
same,outcome,[5],inactive
same,outcome,[6],inactive
same,outcome,[7],inactive
same,outcome,[9],inactive
same,outcome,[10],inactive
same,outcome,[11],inactive
same,outcome,[12],inactive
same,outcome,[13],inactive
same,outcome,[18],inactive
same,outcome,[14],inactive
same,outcome,[15],inactive
same,outcome,[16],inactive
C=C(C)C(=O)[O][Sn]([CH2]CCC)([CH2]CCC)[CH2]CCC,AC50,[1],451 nM (active)
same,outcome,[2],inactive
same,AC50,[19],7.07 nM (active)
same,outcome,[3],inactive
same,AC50,[4],562 nM (active)
same,outcome,[5],inactive
same,outcome,[6],inactive
same,outcome,[7],inactive
same,outcome,[8],inactive
same,outcome,[9],inactive
same,outcome,[10],inactive
same,AC50,[11],665 nM (active)
same,outcome,[12],inactive
same,outcome,[13],inactive
same,AC50,[18],11.2 nM (active)
same,outcome,[20],inactive
same,AC50,[14],612 nM (active)
same,outcome,[15],inactive
same,outcome,[16],inactive
C=CCc1ccc(OC)cc1,outcome,[1],inactive
same,outcome,[2],inactive
same,outcome,[3],inactive
same,outcome,[4],inactive
same,outcome,[5],inactive
same,outcome,[6],inactive
same,outcome,[9],inactive
same,outcome,[10],inactive
same,outcome,[11],inactive
same,outcome,[12],inactive
same,outcome,[13],inactive
same,outcome,[14],inactive
same,outcome,[15],inactive
same,outcome,[16],inactive
O=CC=O,outcome,[1],inactive
same,outcome,[2],inactive
same,outcome,[19],inactive
same,outcome,[3],inactive
same,outcome,[4],inactive
same,outcome,[5],inactive
same,outcome,[6],inactive
same,outcome,[8],inactive
same,outcome,[9],inactive
same,outcome,[10],inactive
same,outcome,[11],inactive
same,outcome,[12],inactive
same,outcome,[13],inactive
same,outcome,[20],inactive
same,outcome,[14],inactive
same,outcome,[15],inactive
same,outcome,[16],inactive
COc1cc(OC)nc(NC(=O)NS(=O)(=O)c2ncccc2C(=O)N(C)C)n1,outcome,[1],inactive
same,outcome,[17],inactive
same,outcome,[2],inactive
same,outcome,[3],inactive
same,outcome,[4],inactive
same,outcome,[5],inactive
same,outcome,[6],inactive
same,outcome,[7],inactive
same,outcome,[8],inactive
same,outcome,[9],inactive
same,outcome,[10],inactive
same,outcome,[11],inactive
same,outcome,[12],inactive
same,outcome,[13],inactive
same,outcome,[20],inactive
same,outcome,[14],inactive
same,outcome,[15],inactive
same,outcome,[16],inactive
CCN1CCC2(CC1)COc1cc3c(cc12)N(C(=O)c1ccc(-c2ccc(-c4nnc(C)o4)cc2C)cc1)CC3,outcome,[1],inactive
same,outcome,[2],inactive
same,outcome,[19],inactive
same,outcome,[3],inactive
same,outcome,[4],inactive
same,outcome,[5],inactive
same,outcome,[6],inactive
same,outcome,[7],inactive
same,outcome,[8],inactive
same,outcome,[9],inactive
same,outcome,[10],inactive
same,outcome,[11],inactive
same,outcome,[12],inactive
same,outcome,[13],inactive
same,outcome,[18],inactive
same,outcome,[14],inactive
same,outcome,[15],inactive
same,outcome,[16],inactive
